# Screening data from PubChem.
# S2 tox: cell viability loss in ATXN counter-screen. S2 cells (HEK-293 line with an ATXN2-luciferase reporter) viability, CellTiter-Fluor protease fluorescence, 24 h. AID 651635. Potency, µM (highest dose often 56.7 µM), hits mostly cytotoxic. 400,000 compounds, 0.49% hits; further: nearly all actives have a fitted effect of over 40% in size
# HepG2 tox: kills HepG2 cells in TGF-b inhibitor counter-screen; HepG2 CAGA-GFP viability, ATP luminescence, 18 h; Potency, µM (titrated, usually from 46.1 µM), inactives show at the highest dose activity change, negative = cytotoxicity, most hits filed as cytotoxic; 410,000 compounds, 0.76% hits; AID 588856
#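 HepG2 CAGA-GFP cells (1000/well, DMEM with 1% FBS) received compound, then TGF-beta at 500 pg/mL final, and were incubated 18 hours at 37 degrees C. Viability was read by CellTiter-Glo luminescence. Media-only wells were set as complete cell-killing and DMSO as no toxicity.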
# TDP1 cell noCPT: qHTS for Inhibitors of human tyrosyl-DNA phosphodiesterase 1 (TDP1): qHTS in cells in absence of CPT | DT40 Tdp1-/- hTDP1 cells, no CPT, ATP luminescence, 48 h | Potency, µM (series often up to 46.2 µM), without a hit: at the top dose activity change, negative = growth inhibition, actives largely listed as inhibitors | 420,000 compounds, 15% hits | AID 686978, 2013; further: on the % scale 0 is the no-effect control and ±100 the full control effect; nearly all actives have a fitted effect of over 55% in size
#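 Camptothecin absent (DMSO only). Human TDP1-complemented DT40 knockout cells, 400 cells/well, 37 °C for minimum 48 hr; ATP measured via CellTiter-Glo, 30 min dark incubation, luminescence.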
# TDP1 cell CPT: growth inhibition of DT40 Tdp1-/-;hTDP1 cells with camptothecin (screen for TDP1 inhibitors); chicken DT40 Tdp1-/-;hTDP1 cells + 20 nM CPT, ATP luminescence, 48 h; Potency, µM (highest dose often 46.2 µM), inactives show at the top dose activity change, negative = growth inhibition, hits mostly inhibitors; 420,000 compounds, 12% hits; AID 686979; further: on the % scale 0 is the no-effect control and ±100 the full control effect; nearly all actives have a fitted effect of over 55% in size
#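 Cell growth measured by CellTiter-Glo luminescence after a minimum 48 h, 37 C compound exposure with 20 nM CPT in Tdp1-knockout DT40 cells stably expressing hTDP1, seeded 400/well; qHTS titration format.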
# ATXN2 expr inh: reduces ATXN2 reporter expression in HEK-293 cells; HEK-293 ATXN2-luciferase reporter, luminescence, 24 h; Potency, µM (titrated, usually from 57 µM), for the others: top-dose activity change, negative = inhibition, hits mostly inhibitors; 360,000 compounds, 0.72% hits; further: on the % scale 0 is the no-effect control and ±100 the full control effect; nearly all actives have a fitted effect of over 55% in size
#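 qHTS (up to 57 uM final) was run with 24 h compound exposure of reporter cells at 37 °C. Each well was multiplexed: SteadyGlo luminescence measured ATXN2-luciferase expression after a fluorogenic Gly-Phe-AFC viability readout (25 uM final).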
# TGFb inhibitor: TGF-b pathway inhibition; AID 588855; Potency, µM (top dose mostly 46.1 µM), for inactives: at the highest dose activity, negative = inhibition, actives largely listed as inhibitors; 410,000 compounds, 1.2% hits; HepG2 CAGA-GFP TGF-b/SMAD3 reporter, GFP fluorescence, 18 h; TGF-beta stimulated, 500 pg/mL final; further: on the % scale 0 is the no-effect control and ±100 the full control effect; nearly all actives have a fitted effect of over 65% in size
#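 Per well, imaged GFP fluorescence of HEPG2 CAGA-GFP cells gives the signal; cells get compound, then TGF-beta (500 pg/mL final), 18 h at 37 degrees C; %Activity versus -TGF-beta and +DMSO controls.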
# An asterisk follows results filed as active; i = inactive; ? = inconclusive; · = not tested or not shown; [ ] = another dose, or the depositor's remark. Sampled rows, rich in hits. Any-hit rate of the full collection: about 17%. The call rests on the fitted dose curve; in most records, active means well fitted curve in the direction sought with a large enough effect; inconclusive means small, poorly fitted or top-dose-only effect, or another doubt; inactive means no such curve, though single readings can be large; an effect the other way counts as inactive or inconclusive. Potency means the concentration at half of the fitted maximal effect.
SMILES,S2 tox,HepG2 tox,TDP1 cell noCPT,TDP1 cell CPT,ATXN2 expr inh,TGFb inhibitor
N=c1oc2ccc(Cl)cc2cc1C(=O)Nc1ccc(F)cc1,i,4%,?,-26%,33%,-2%
COc1ccccc1CNc1ncnc2onc(-c3ccc(F)cc3)c12,i,-8%,-32%,-30%,8%,7%
CCOc1ccccc1CNC(=O)Cn1ccc2cc(S(=O)(=O)N3CCCC3)ccc21,i,-7%,23µM*,18µM*,-6%,-8%
COC(=O)[C@@H]1CCCN1Cc1ccc2c(c1)CN(Cc1ccc(OC)c(C)c1)CCO2,i,·,-11%,-1%[9.04 µM],·,·
CCCn1c(=O)c(C(=O)Nc2ccccc2)c(O)c2ccccc21,i,8%,?,?,8%,7%
CCN1c2ccccc2-c2nc3ccccc3n2C1c1ccco1 (stereo not given),i,-11%,16µM*,21µM*,-7%,-20%
CC1CN(C(=O)CNC(=O)Cc2cccc3ccccc23)CC(C)O1 (stereo not given),i,-5%,25%,-17%,8%,8%
CC(C)(C)[C@H]1CCC(=O)N([C@H](CN=[N+]=[N-])Cc2ccccc2)CC1,i,-26%,20µM*,14µM*,-23%,?
Cc1ccc(-c2c(C3C4C=CCC(C)C4C(=O)N3Cc3ccccc3)ccc3ccccc23)cc1 (stereo not given),·,-1%,·,·,·,-35%
O=C(/C=C/c1cccc(Br)c1)N1CCN(c2ccccn2)CC1,i,14%,-4%,-3%,1%,1%
CC(=O)Nc1ccccc1-c1nc2ccccc2n(C(C)C(=O)c2ccc(C)c(C)c2)c1=O (stereo not given),i,-15%,?,?,-14%,2%
COc1ccc(NC(=O)C2(C)Cc3c(-c4cccc(C(N)=O)c4)ccnc3O2)cn1 (stereo not given),?,-4%,2.3µM*,3.7µM*,5%,4%
CC(=O)c1cccc(OCC(=O)Nc2cccc(C(=O)Nc3c(C)n(C)n(-c4ccccc4)c3=O)c2)c1,i,-17%,?,13µM*,30%,3%
Cc1cccc2cc(CN(CCCN(C)C)C(=S)NCCc3ccccc3)c(=O)[nH]c12,i,5%,16µM*,21µM*,-15%,-29%
COc1ccc(C(=O)N2CCC3(CCCN(c4ccncc4)C3)CC2)cc1,·,·,18µM*,?,·,·
CN(CC/C=C1/c2ccccc2CSc2ccccc21)CCCO,i,-11%,?,?,-10%,-4%
O=C(CSc1c2c(nc3cc(Cl)ccc13)CCCC2)NCc1ccco1,i,-44%,16µM*,23µM*,-5%,18µM*
C/C=C/c1ccc(OCCOCCOc2cccc3cccnc23)c(OC)c1,i,-24%,15µM*,23µM*,-17%,-27%
CCN1C(=NCCc2ccc([N+](=O)[O-])cc2)N[C@@H](c2ccccc2)[C@H](C(=O)OC)[C@H]1C,i,-11%,15µM*,?,-16%,19%
CC(=O)Nc1cccc(-c2nc3ccccc3[nH]2)c1,i,0%,2%,8%,24%,?
O=C(NCCCN1CCOCC1)c1cc(S(=O)(=O)N2CCOCC2)ccc1Cl,i,5%,3%,-1%,2%,1%
CCC1CCCCN1C(=O)CSc1nnc(-c2ccc(OC)c(OC)c2)o1 (stereo not given),i,-12%,?,?,-1%,-16%
CCOC(=O)c1c(C(C)(C)C)oc2ccc(O)cc12,i,-112%,23µM*,21µM*,-16%,?
CC(C)(C)C1CCc2onc(C(=O)Nc3ccc4c(c3)OCO4)c2C1 (stereo not given),i,10%,?,-28%,-14%,-3%
Clc1ccc(-c2nc3ncccn3c2Cl)cc1,i,1%,1%,1%,25%[11.3 µM],-9%
SMILES,S2 tox,HepG2 tox,TDP1 cell noCPT,TDP1 cell CPT,ATXN2 expr inh,TGFb inhibitor
N#CCCN(C(=O)CN1c2cccc3cccc(c23)S1(=O)=O)c1ccccc1,i,-41%,-25%,-9%,-4%,2%
COc1ccc(CCN=C(N)Nc2nc(C)cc(C)n2)cc1,i,-19%,7.3µM*,7.3µM*,-33%,-18%
COc1cccc(CNC(=O)Cn2c(=O)n3nc(-c4cccc(C)c4)nc3c3ccccc32)c1,i,-12%,15µM*,16µM*,27%,-7%
CCCc1nc2cccnc2n1C1CCN(C(=O)CC2NC(=O)c3ccccc32)CC1 (stereo not given),i,·,-13%,0%,·,·
CCOc1ccc(OCCSc2nc3ccccc3[nH]2)cc1,i,3%,21µM*,16µM*,-2%,?
CC(OC(=O)CCc1c[nH]c2ccccc12)C(=O)c1ccccc1 (stereo not given),?,-16%,-18%,4%,-7%,18%
N#Cc1c(Nc2ccccc2)s[nH]c1=O,i,-6%,8.2µM*,8.2µM*,-12%,?
CCCCOc1ccc(S(=O)(=O)N2CCCCCC2)cc1,i,-37%,-25%,4%,11%,-21%
O=C(c1cc(-c2ccc(Cl)cc2)n(-c2ccc(Cl)cc2)n1)N1CCOCC1,i,-6%,?,16µM*,-9%,1%
C[C@H]1COC(=O)[C@H](NC(=O)OCC2c3ccccc3-c3ccccc32)C/C=C\C[C@H](CC(=O)N(CCO)Cc2ccccc2)C(=O)N1,i,-38%,9.2µM*,9.2µM*,-24%,?
CN1CCN(NC(=S)NC(C)(C)CC(C)(C)C)CC1,i,-20%,?,-14%,1%,3%
Cc1ccc(-c2c(C(=O)NNC(=S)NCC3CCCO3)csc2C)cc1 (stereo not given),?,-20%,0.46µM*,?,-2%,-8%
CCN1C(=O)[C@H]2[C@@H](c3ccc(-c4ccc5c(c4)OCO5)c(OC)c3)N[C@@](C)(C(=O)OC)[C@H]2C1=O,?,-3%,?,?,-4%,17%
COc1ccc(-c2cnc3c(NC=O)cc(-c4cccc(NS(C)(=O)=O)c4)cn23)cc1OC,?,-1%,3.7µM*,4.6µM*,?,?
Cc1cc2oc(=O)cc(Cn3ncc(Cl)c(Cl)c3=O)c2cc1Cl,·,-30%,3.3µM*,3.3µM*,25µM*,?
COc1ccc(C(=O)Nc2cccc(OC(=O)c3ccco3)c2)cc1,i,-4%,2%,6%,3%,2%
COc1ccc([C@H]2N[C@]3(CCCN(Cc4ccc(Cl)cc4)C3=O)[C@H]3C(=O)N(Cc4ccccc4)C(=O)[C@@H]23)cc1,i,-34%,23µM*,18µM*,12%,7%
